In all, about 200,000 compounds went through this assay and about 18,000 (9%) were called active. Rule as the data show it: active = inhibition above about 50%; inactive = the rest. Only a selection was taken, and actives are over-represented in it overall.
experiment: antileishmanial activity against promastigotes – primary screen (AID 1063); settings: Leishmania major promastigotes, resazurin fluorescence viability; at 10 µM; active compounds read high;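 also: promastigotes grown with compound for 44 hours at 28 °C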

Row | SMILES | inhibition
1 | COC(=O)c1c(NC(=O)CN2CCN(S(=O)(=O)c3ccccc3[N+](=O)[O-])CC2)sc2c1CCC(C)C2 (stereo unspecified) | 76.2% (active)
2 | COc1ccc(-c2csc(Nc3ccc(O)cc3)n2)cc1 | 23% (inactive)
3 | CC(C)(C)c1ccc(C(=O)CSc2ncn[nH]2)cc1 | -1.37% (inactive)
4 | COc1ccc(OC)c(CNC(=O)c2cc(=O)[nH]c3ccc(S(=O)(=O)N4CCCC4)cc23)c1 | -4.76% (inactive)
5 | Cc1[nH]n(-c2ccc(Cl)cc2)c(=O)c1/C=N/n1c(C)nc2ccccc2c1=O | -14.5% (inactive)
6 | CC(CN1CCCCC1)OC(=O)c1ccccc1Cl (stereo unspecified) | -4.92% (inactive)
7 | COc1ccccc1NC(=O)CSc1nnc(C)n1CC1CCCO1 (stereo unspecified) | -2.8% (inactive)
8 | Cc1ncn(C23CC4CC(CC(O)(C4)C2)C3)n1 | -5.82% (inactive)
9 | CCc1ccc(C(=O)OCC(=O)NCC(F)(F)F)cc1 | 4.83% (inactive)
10 | Cc1ccc2[nH]c3c(c2c1)CN(C(=O)CN1CCN(c2ccccc2)CC1)CC3 | 69.5% (active)
11 | Cc1cc(NC(=O)CSc2nnc(Nc3ccccc3F)s2)no1 | 0.51% (inactive)
12 | Cc1cc(C)n(-c2nc(SCC(=O)N3CCCC3)c3c4c(sc3n2)CCCC4)n1 | 63.1% (active)
13 | COc1ccc(C/C(C)=N/NC(=O)c2ccncc2)cc1 | -6.69% (inactive)
14 | CC(C)C(C)(C#N)NC(=O)CSc1nncn1-c1ccccc1 (stereo unspecified) | -0.78% (inactive)
15 | CCN(CC)Cc1nc2sc(C)c(C)c2c(=O)[nH]1 | -6.68% (inactive)
16 | Cc1ccc(CCCOC(=O)C[N+]2(C)CCCCC2)cc1 | -3.49% (inactive)
17 | COc1cccc(-c2nn(-c3ccccc3)cc2/C=C(\C#N)C(=O)NCCCn2ccnc2)c1 | 100% (active)
18 | O=C(NCCN1CCOCC1)c1c(F)c(F)c(F)c(F)c1F | -4.01% (inactive)
19 | CCCN(CCC)c1ccc(C(O)c2nnc(-c3ccccc3)o2)cc1 (stereo unspecified) | 13.2% (inactive)
20 | CC(C)CC[n+]1ccn(C2=C([O-])c3ccccc3C(=O)/C2=N\S(=O)(=O)c2ccccc2)c1 | 77.1% (active)
21 | CCn1c(COc2ccccc2)nnc1SCC(=O)NCc1ccco1 | -5.1% (inactive)
22 | COC(=O)C1=C(C)NC(=O)CC1c1ccccc1OC (stereo unspecified) | -5.13% (inactive)
23 | Cc1ccc(CN(N=Nc2nonc2N)c2nonc2N)c(C)c1 | 88.8% (active)
24 | CN(CC(=O)N1CCN(c2ccccc2)CC1)S(=O)(=O)c1cccs1 | -7.19% (inactive)
25 | O=C1c2ccccc2C(=O)N1CCC(O)C[N+](=O)[O-] (stereo unspecified) | -0.84% (inactive)
26 | Clc1ccccc1-c1cc(COc2ccc3ccccc3c2)no1 | -8.15% (inactive)

Row | SMILES | inhibition
27 | Cc1nc([N+](=O)[O-])c(NCCCO)n1Cc1ccccc1 | 10.7% (inactive)
28 | COc1ccc(/C=N/NC(=O)Cn2cc(C(F)(F)F)ccc2=O)cc1 | 4.79% (inactive)
29 | O=C(Nc1nc(-c2cccnc2)cs1)c1ccccc1F | -2.37% (inactive)
30 | Cc1ccc(CNC(=O)CCNS(=O)(=O)c2ccc(Br)s2)cc1 | -6.86% (inactive)
31 | Cc1nn2cc(-c3ccc(Cl)cc3)cnc2c1Br | -2.01% (inactive)
32 | O=c1[nH]n(-c2cccc(Cl)c2)c2ncccc12 | -7.31% (inactive)
33 | CCOC(=O)Nc1ccc(NC(=O)OCC)cc1 | -2.26% (inactive)
34 | COc1ccc(CN(C)C(C)C(=O)NC2CCCc3ccccc32)cc1 (stereo unspecified) | 10% (inactive)
35 | COc1ccccc1CCNC(=O)CSc1nnc2ccc(-c3cccnc3)nn12 | 1.51% (inactive)
36 | Cc1ccc(NC(=O)c2ccn(C(=O)Nc3ccccc3)n2)c(C)c1 | -1.05% (inactive)
37 | CCCCN(C)CCNC(=O)CSCc1ccc(C)cc1 | 35.7% (inactive)
38 | COc1ccc(CC(=O)N[C@@H](CCSC)c2nc3ccccc3[nH]2)cc1 | -4.82% (inactive)
39 | COc1cc(/C=N/N=C(\N)c2nonc2N)cc(OC)c1OC | 13.2% (inactive)
40 | COc1ccc(CCNc2ncnc3nc[nH]c23)cc1OC | 5.03% (inactive)
41 | CCc1ccc(NC(=O)Nc2ccncc2)cc1 | 24.8% (inactive)
42 | COc1cccc(-c2nn(C)c3sc(C(=O)N4CCN(c5ccccc5)CC4)cc23)c1 | 20.1% (inactive)
43 | COc1ccc(-c2csc(NC(=O)CCCc3cccs3)n2)cc1 | 10.5% (inactive)
44 | COc1ccc(-n2cnc3cc(C(=O)NC4CCCC4)ccc32)cc1 | 1.49% (inactive)
45 | COc1ccccc1NC(=O)C1=C(C)NC(=O)NC1c1ccc(C)s1 (stereo unspecified) | 5.44% (inactive)
46 | N#CC1=C(N)Oc2c(sc3ccccc23)C1c1ccco1 (stereo unspecified) | 9.33% (inactive)
47 | CC(OC(=O)CN1C(=O)C2CCCCC2C1=O)C(=O)Nc1ncc(Cl)cc1Cl (stereo unspecified) | -6.88% (inactive)
48 | CC(C)n1c(-c2ccncc2)n[nH]c1=S | -1.76% (inactive)
49 | CCOc1cnc(C(=O)NNC(=O)c2ccccc2Br)o1 | -1.9% (inactive)
50 | CCOC(=O)C1=C(N)N(c2ccc(C)cc2)C2=C(C(=O)CCC2)C1c1cccs1 (stereo unspecified) | 92.3% (active)
51 | Cc1ccc(C(=O)OC(C)CN2CCOCC2)cc1 (stereo unspecified) | -9.42% (inactive)
52 | Cc1cc(C(=O)Nc2ccccc2N2CCOCC2)c2ccccc2n1 | 1.07% (inactive)

Row | SMILES | inhibition
53 | CCCCNC(=O)c1ccc(-n2c(=S)[nH]c3ccccc3c2=O)cc1 | 2.08% (inactive)
54 | C/C(=N/OC(=O)c1cccc(C(F)(F)F)c1)c1cnccn1 | -8.57% (inactive)
55 | COc1ccc(C(=O)NC(=S)NNC(=O)CCc2ccccc2)cc1 | 93.2% (active)
56 | COCCNC(=S)N1CCC(NC(=O)C23CC4CC(CC(C4)C2)C3)CC1 | 73.8% (active)
57 | COCCNC(=O)CCCn1c(=O)c2ccccc2n(Cc2cccc([N+](=O)[O-])c2)c1=O | 4.7% (inactive)
58 | COc1ccc(CCn2ccc(O)c(Cc3ccc(Cl)cc3Cl)c2=O)cc1OC | 7.61% (inactive)
59 | c1ccc2c(NC3C4CC5CC(C4)CC3C5)nc(N3CCOCC3)nc2c1 (stereo unspecified) | 69.9% (active)
60 | CCOc1ccc(C(C)=O)cc1CSc1nnc(-c2ccncc2)n1CCOC | 2.51% (inactive)
61 | Cc1ccccc1CC1(CO)CCCN(C(=O)c2cc(-c3ccccc3)no2)C1 (stereo unspecified) | -3.77% (inactive)
62 | Cc1onc(-c2ccccc2Cl)c1C(=O)NCCn1ccc2ccccc21 | 5.91% (inactive)
63 | O=[N+]([O-])c1ccccc1Nc1ccc(O)cc1 | 5.07% (inactive)
64 | COc1ccc(CCNC(=O)COC(=O)/C=C/c2cccs2)cc1OC | 4.8% (inactive)
65 | Cc1ccccc1C(OCCN(C)C)C1CCCCC1 (stereo unspecified) | 18.1% (inactive)
66 | CCCC(=O)C1CCN(Cc2ccccc2)CC1 | 82.8% (active)
67 | Nc1ccc(Cl)c(S(=O)(=O)Nc2ccccc2Cl)c1 | 1.56% (inactive)
68 | C/C=C/c1ccc(OCCCCN2CCC(C)CC2)c(OC)c1 | 95.6% (active)
69 | Cc1[nH]n(-c2cccc(Cl)c2)c(=O)c1-c1ccc(Cl)cc1 | 53.3% (active)
70 | C/C(=N\NC(=O)NC1CCCCC1)c1ccc(OC(F)F)cc1OC(F)F | 46.4% (inactive)
71 | OC1CSc2nc3ccccc3n2C1 (stereo unspecified) | 0.82% (inactive)
72 | c1cnc(NC2C3CC4CC(C3)CC2C4)nc1 (stereo unspecified) | 27.5% (inactive)
73 | CCc1ccccc1NC(=O)Cc1cn(C)c2ccccc12 | 1.32% (inactive)
74 | CC1(C)C2CC=C(/C=N/NC(=O)c3ccc(Cl)cc3)C1C2 (stereo unspecified) | 96% (active)
75 | O=C(NCc1ccccc1)C1CCCN(c2nc3ccsc3c(=O)s2)C1 (stereo unspecified) | -5.75% (inactive)
76 | Cc1nc2ccccc2cc1C(=O)N/N=C/c1ccc([N+](=O)[O-])cc1 | -3.55% (inactive)
77 | COc1ccc(-c2ccc(CCC(=O)O)n2-c2ccc(O)cc2)cc1 | -1.18% (inactive)
78 | Cc1ccc2[nH]c(=O)c(CN(CCCN(C)C)C(=O)Nc3cccc(Cl)c3)cc2c1 | 93.2% (active)

Row | SMILES | inhibition
79 | CC(=O)N1CCN(c2ccc(NCc3ccc(C(C)C)cc3)cc2)CC1 | 81.4% (active)
80 | Cn1c(=O)cc(OCCCC(=O)N2CCN(Cc3ccc4c(c3)OCO4)CC2)c2ccccc21 | 11.9% (inactive)
81 | Cc1ccc(C(=O)NCC(=O)O)s1 | -10.9% (inactive)
82 | N#C/C(=C1\CCCN1)c1nc(-c2ccccc2)cs1 | 4.05% (inactive)
83 | Cc1ccc(S(=O)(=O)Nc2nc(N)n(-c3ccccc3)n2)cc1 | -11% (inactive)
84 | O=C(COc1cccc2ccccc12)Nc1cc(S(=O)(=O)N2CCOCC2)ccc1N1CCOCC1 | 61.2% (active)
85 | Cc1ccc(C(=O)N2CCN(C3CCCCC3)CC2)s1 | -10.8% (inactive)
86 | CCOC(=O)N1CCC(=NNC(N)=O)CC1 | -11.1% (inactive)
87 | Cc1ccc(-c2noc(CCC(N)=O)n2)cc1 | -4.98% (inactive)
88 | CC(=O)C1C(c2ccc(Cl)cc2)NC(=O)NC1(O)C(F)(F)F (stereo unspecified) | -4.84% (inactive)
89 | COc1ccccc1C1=Nc2cccc3cccc(c23)N1 | 69.7% (active)
90 | CC(C)(C)OC(=O)N/N=C/c1cn(-c2ccccc2)nc1-c1cccnc1 | 21.8% (inactive)
91 | CC(=O)c1sc(NC(=O)C2=NN(c3ccccc3)C(=O)CC2)nc1C | 2.95% (inactive)
92 | COc1ccc(CC(=O)Nc2cc(S(=O)(=O)N3CCCCC3)ccc2N2CCN(C)CC2)cc1 | 47% (inactive)
93 | CC(=O)c1ccc(N=C2SCCCN2C(=O)C2CCCCC2)cc1 | 85.8% (active)
94 | CCOC(=O)C1CCCN(C(=O)c2cccc(S(=O)(=O)N3CCOCC3)c2)C1 (stereo unspecified) | -6.48% (inactive)
95 | CCC(=O)N(Cc1cc2ccccc2[nH]c1=O)c1ccc(OC)cc1 | 11.3% (inactive)
96 | Cc1cc(NC(=O)CSCc2ccccc2C)no1 | -8.79% (inactive)
97 | Nc1nonc1-n1nnc(C(=O)N/N=C/c2cc(Br)ccc2O)c1CSC1=NCCS1 | 50.8% (active)
98 | Cc1ccc2[nH]c(=O)c(CN(CC3COCCO3)C(=O)Nc3ccccc3C)cc2c1 (stereo unspecified) | 4% (inactive)
99 | CCOC(=O)/C(=N\Nc1ccccc1Cl)N(C)C1CCS(=O)(=O)C1 (stereo unspecified) | -1.23% (inactive)
100 | COc1cccc(-c2ccc(SCC(=O)N3CCN(c4ccccc4)CC3)nn2)c1 | 4.58% (inactive)
101 | COc1cccc(-n2nc(C(=O)N3CCN(Cc4ccccc4)CC3)c3ccccc3c2=O)c1 | -6.17% (inactive)

Source: PubChem BioAssay AID1063 (University of Pittsburgh Molecular Library Screening Center, 2008)
